Source: PubChem BioAssay (National Center for Advancing Translational Sciences (NCATS))
IL1B secr inh – qHTS for Inhibitors of Inflammasome Signaling: IL-1-beta AlphaLISA Primary Screen; THP-1 LPS/ATP IL-1B secretion, AlphaLISA, 16 h; active compounds read low; activity change, % at 57.5 µM; 360,000 tested, 4.7% active; AID 743279, 2014; in the data active = activity change below about -50%; inconclusive = mostly about -30% to -49%
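Secreted IL-1B measured by AlphaLISA bead assay after 16 h compound exposure of THP-1 cells; compounds (final up to 57.5 uM) added 1 h before LPS (250 ng/mL) and ATP (1.25 mM) stimulation; lower signal means less secretion.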
HT1080NT lethal – qHTS for induction of synthetic lethality in tumor cells producing 2HG: qHTS for the HT-1080-NT fibrosarcoma cell line. HT-1080-NT fibrosarcoma viability, CellTiter-Glo ATP luminescence, 48 h. Potency, µM (doses to about 46.1 µM), without a hit: at the highest dose activity, negative = less viability, hits mostly cytotoxic. 360,000 tested, 1.6% active. AID 686970, 2013;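 also: NT is the 2HG producing partner of a matched IDH1 knockdown line; potency is read from the fitted curve at half-maximal effect; 0% = DMSO-treated cells and -100% = media-only wells without cells; nearly all actives have a fitted effect of over 55% in size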
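Compounds were tested in concentration-response format on HT-1080-NT cells for 48 hours at 37 degrees C. Cell viability came from CellTiter-Glo luminescence; curves were classified by r2, response magnitude and activity.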
DT40 TDP1 no CPT – qHTS for Inhibitors of human tyrosyl-DNA phosphodiesterase 1 (TDP1): qHTS in cells in absence of CPT; DT40 Tdp1-/- hTDP1 cells, no CPT, ATP luminescence, 48 h; Potency, µM (titrated, usually from 46.2 µM), for inactives: top-dose activity change, negative = growth inhibition, actives largely listed as inhibitors; 420,000 tested, 15% active; AID 686978, 2013; also: potency is read from the fitted curve at half-maximal effect; nearly all actives have a fitted effect of over 55% in size
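Luminescent ATP content (CellTiter-Glo) served as the growth readout. Knockout chicken DT40 cells expressing human TDP1 were exposed to compounds without camptothecin for a minimum 48 hr at 37 °C.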
HT1080 IDH1KD tx – qHTS for induction of synthetic lethality in tumor cells producing 2HG: qHTS for the HT-1080-IDH1KD cell line. HT-1080 IDH1 knockdown viability, ATP luminescence, 48 h. Potency, µM (highest dose often 46.1 µM), inactives show at the highest dose activity, negative = toxicity, actives largely listed as cytotoxic. AID 686971, 2013. 360,000 tested, 2% active;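 also: potency is read from the fitted curve at half-maximal effect; 0% = DMSO wells and -100% = cell-free medium wells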
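IDH1KD HT-1080 cells, 750/well, RPMI + 5% FBS; compound pinned after 2 h settling; 48 h, 37 °C; CellTiter-Glo luminescence; % activity normalised to DMSO and no-cell wells; curves fitted, classed by r2 and efficacy.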
DT40 TDP1 CPT – qHTS for Inhibitors of human tyrosyl-DNA phosphodiesterase 1 (TDP1): qHTS in cells in presence of CPT. AID 686979, 2013. Potency, µM (series often up to 46.2 µM), inactives show top-dose activity change, negative = growth inhibition, most hits filed as inhibitors. chicken DT40 Tdp1-/-;hTDP1 cells + 20 nM CPT, ATP luminescence, 48 h. 420,000 tested, 12% active; also: potency is read from the fitted curve at half-maximal effect; nearly all actives have a fitted effect of over 55% in size
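Chicken DT40 Tdp1-/- cells complemented with human TDP1, 400 cells/well, exposed to compounds plus 20 nM camptothecin for at least 48 h at 37 C; viability read as ATP content by CellTiter-Glo luminescence.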
Numbers without * were called inactive; ? = inconclusive; . = no result given; [ ] = another dose, or the depositor's remark. Only some compounds are listed: those with a hit (about 19% of all), similar ones and a draw of the others. Unless noted, calls follow the shape of the dose curve; as a rule, active = well fitted curve in the direction sought with a large enough effect; inconclusive = small, poorly fitted or top-dose-only effect, or another doubt; inactive = no such curve, though single readings can be large; an effect the other way counts as inactive or inconclusive. Unless noted, % is scaled to controls: 0 for no effect and ±100 for the full control effect.

SMILES	IL1B secr inh	HT1080NT lethal	DT40 TDP1 no CPT	HT1080 IDH1KD tx	DT40 TDP1 CPT
CN(Cc1nc2ccccc2c(=O)[nH]1)C(=O)c1ccccc1OCc1ccc(Cl)cc1	-21	-21%	?	-16%	-27%
O=C(c1ccc([N+](=O)[O-])cc1)N(Cc1cccs1)C1CCS(=O)(=O)C1 (stereo unspecified)	-11	0%	-2%	-2%	-18%
O=C(c1cccc(Br)c1)N1CCN(c2ccccn2)CC1	-1	11%	-24%	4%	-18%
CCOc1cc(NS(=O)(=O)CC)c(OCC)cc1NC(=O)c1ccco1	11	0%	?	-5%	?
O=C(CNc1cccc([N+](=O)[O-])c1)N1CCN(S(=O)(=O)c2ccc(Cl)cc2)CC1	-4	2%	?	-21%	?
C=CCn1c(SCC(=O)NC(N)=O)nnc1-c1cc2c(s1)CCC(CC)C2 (stereo unspecified)	-21	0%	?	-8%	-17%
CSc1nnc2c3ccccc3n(CCc3ccccc3)c2n1	0	-16%	16µM*	?	7.3µM*
CCCCNC1C(CC)C(CCC)C(C#N)(C#N)C1(C#N)C#N (stereo unspecified)	-118*	?	8.2µM*	?	13µM*
O=C(NCc1ccccc1)c1cc(C2CCCCN2C(=O)CCc2ccccc2)on1 (stereo unspecified)	-11	-1%	-19%	1%	?
O=C(Nc1cccc(C(F)(F)F)c1)C(Sc1ncnc2ccccc12)c1ccccc1 (stereo unspecified)	-108*	-16%	21µM*	-28%	?
COc1cccc(/C=C/c2nc(C#N)c(N3CCCCC3)o2)c1	.	.	23µM*	.	21µM*
COc1ccccc1-c1cc(C(=O)N2CCN(c3ccccc3OC)CC2)no1	-2	?	?	?	18µM*
COC(=O)[C@@]1(Cc2ccccc2)[C@H]2C(=O)N(C)C(=O)[C@H]2[C@H]2CN=C(SCc3ccc(C)cc3)N21	-8	2%	16µM*	6%	18µM*
CC(C)C1Oc2ccccc2N(CC(=O)N2CCOCC2)C1=O (stereo unspecified)	13	8%	2%	17%	?
NS(=O)(=O)c1ccc(N2C(=O)C3CC=CCC3C2=O)cc1 (stereo unspecified)	14	7%	-5%	7%	-3%
Cc1cc(C[n+]2cc(Br)ccc2N)c2ncccc2c1	-62*	-7%	10µM*	?	12µM*
COc1ccc(-c2cc(C(=O)Nc3c(C(=O)c4ccc(C)c(F)c4)oc4ccccc34)no2)cc1	.	.	-13%	.	-9%
O=C(OCC(=O)N1CCN(C(=O)c2ccco2)CC1)c1cc(-c2ccccc2)nc2ccccc12	-70*	-1%	?	-5%	-16%
CCOC(=O)c1ccc(NC(=O)C2(c3ccccc3)CCOCC2)cc1	-1	-1%	-18%	-2%	-12%
Cc1ccc(NC(=O)CN2CCCN(S(=O)(=O)c3ccc(Br)s3)CC2)cc1	-28	-6%	18µM*	-13%	18µM*
Cc1nn(C)c2c1c(C(F)(F)F)cc(=O)n2CC(=O)N1CCCCC1	.	.	-26%	.	?
S=c1[nH]ccc2ccccc12	39	2%	7%	9%	-5%
Cc1cc(C)c(NC(=O)Cn2nc3c(cc2=O)CCCC3)c(C)c1	.	.	-5%	.	0%
O=C(Nc1cccc(Cl)c1)C1CCCN(c2nn3cc(-c4ccc(F)cc4)nc3s2)C1 (stereo unspecified)	.	.	23µM*	.	?
O=C(c1ccccc1Oc1ccccc1)N1CCN(c2ccccc2F)CC1	-12	-24%	16µM*	-25%	18µM*
SMILES	IL1B secr inh	HT1080NT lethal	DT40 TDP1 no CPT	HT1080 IDH1KD tx	DT40 TDP1 CPT
CN(CC(=O)Nc1ccccc1Cl)C(=O)c1cc(-c2cccs2)nn1-c1ccccc1	-7	-16%	?	-36%	?
CCc1ccc(-n2cnc3cc(C(=O)NCc4ccc(C)cc4)ccc32)cc1	.	.	15µM*	.	15µM*
COc1ccc(-n2ncc3c2ncn2nc(-c4ccc(OC)c(OC)c4)nc32)cc1	.	.	-8%	.	1%
COc1ccc(CN(C)CC(=O)Nc2cc3oc4ccccc4c3cc2OC)c(OC)c1	-11	-2%	10µM*	-10%	13µM*
COc1cc(O)c(C(C)=O)c2c1C=CC(C)(C)O2	32	4%	?	0%	-11%
C[C@H]1CN=C(N(C)C)N1CCc1ccccc1	13	-4%	-4%	0%	3%
CC(=O)NC(c1cccc(F)c1)c1nc(-c2cnc3ccccc3c2)cs1 (stereo unspecified)	17	-11%	?	-5%	?
CCOC(=O)c1cc(-c2ccccc2)n(CCC(=O)O)c1C	4	-3%	-21%	0%	-26%
CCOC(=O)NC(=O)C(=CNc1ccccc1C)C(=O)NC(=O)OCC	27	19%	-4%	21%	-3%
COc1ccc([N+](=O)[O-])cc1NC(=O)CC(c1ccccc1)c1ccccc1	17	-9%	?	0%	?
CN1CCN(c2cc(-c3cccc(C(=O)O)c3)nc3ccnn23)CC1	0	?	-13%	29%	-15%
N=c1c(S(=O)(=O)c2ccccc2)cc2c(=O)n3ccccc3nc2n1Cc1ccco1	-79*	-23%	21µM*	-19%	?
CCCNC(=O)c1ccc(-c2nc3ccccc3s2)s1	-10	-8%	10µM*	-4%	?
c1ccc2c(N3CCOCC3)nc(-c3ccncc3)nc2c1	?	-28%	15µM*	-7%[9.24 µM]	?
O=C1/C(=C/c2ccco2)CCC1C1CCCC1 (stereo unspecified)	-4	?	-4%	12%	-12%
Cc1ccc(NC(=O)CN(C)C(=O)c2cc(-c3cccs3)nn2-c2ccccc2)cc1	-52*	-4%	?	-8%	?
